The panel holds about 83,000 compounds, 20% with a hit somewhere; the sample as a whole holds those more often.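 For each line, cells grew in 96-well plates with the test compound present at a single concentration for 48 hours.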 Active and inactive are the calls of the source. How the source made its calls: active means growth percent below 10; inactive means the rest.
System: TK-10 renal
Test: NCI-60 one-dose screen, 48 h (100 = growth as untreated, 0 = no growth, -100 = all killed)
Conditions: 10 µM unless noted

| SMILES | growth |
| --- | --- |
| CCOC(=O)[C@@H](C)C[C@H](Cc1ccccc1)NC(=O)c1csc([C@@H](C[C@H](C(C)C)N(C)C(=O)[C@H](CC)NC(=O)[C@H]2CCCCN2C)OC(C)=O)n1 | 69.6% (inactive) |
| CCN(CCO)C(Cc1ccccc1)c1ccccc1 (configuration not stated) | 101% (inactive) |
| C1CCC([PH+](C2CCCCC2)C2CCCCC2[PH+](C2CCCCC2)C2CCCCC2)CC1.O=C(C1[CH-]CCCC1)C1CCCC[N-]1.[Au] (configuration not stated) | -47.7% (active) |
| Cn1cc(-c2csc(-c3cn(CCN4CCOCC4)c4ccc(F)cc34)n2)c2cccnc21 | 55.7% (inactive) |
| O=[N+]([O-])c1cc(I)cc([N+](=O)[O-])c1 | 117% (inactive) |
| O=[N+]([O-])CC(O)C(Cl)(Cl)Cl (configuration not stated) | 110% (inactive) |
| N#C[S-].[Au+].c1ccc(CN2[CH-]N(Cc3ccccc3)C(c3ccccc3)=C2c2ccccc2)cc1 | 17.6% (inactive) |
| CC[C@H](NC(=O)[C@H]1CCCCN1C)C(=O)N(C)[C@H](C[C@@H](OC(C)=O)c1nc(C(=O)N[C@@H](Cc2ccccc2)C[C@H](C)C(=O)O)cs1)C(C)C | 69% (inactive) |
| CC(=O)O[C@H](C[C@H](C(C)C)N(C)C(=O)[C@@H](NC(=O)[C@H]1CCCCN1C)C(C)C)c1cccc(C(=O)N[C@@H](Cc2ccccc2)C[C@H](C)C(=O)O)n1 | 69% (inactive) |
| [Cl][Hg][c]1cc[c]([Hg][Cl])o1 | 41.8% (inactive) |
| Clc1ccc(N2COOC3(OOC2)C2CC4CC(C2)CC3C4)cc1 | 27.2% (inactive) |
| COC(=O)[C@@H](C)C[C@H](Cc1ccccc1)NC(=O)c1nc([C@@H](C[C@H](C(C)C)N(C)C(=O)[C@@H](NC(=O)[C@H]2CCCCN2C)C(C)C)OC(C)=O)sc1C | 31.1% (inactive) |
| CC(C)(N)Cc1ccccc1 | 96.5% (inactive) |
| CC1=C(CCCOC(=O)CN)C2=C(C)C3(CC3)[C@@](C)(O)C(=O)C2=C1 | 102% (inactive) |
| COC(=O)[C@@H](C)C[C@H](Cc1ccccc1)NC(=O)c1csc(CC[C@H](C(C)C)N(C)C(=O)[C@@H](NC(=O)[C@H]2CCCCN2C)C(C)C)n1 | 60.5% (inactive) |
| COC(=O)[C@H](C[C@H](Cc1ccccc1)NC(=O)c1csc([C@@H](C[C@H](C(C)C)N(C)C(=O)[C@@H](NC(=O)[C@H]2CCCCN2C)C(C)C)OC(C)=O)n1)NC(=O)OCc1ccccc1 | 44.2% [8.5 µM] (inactive) |
| [Au+].[N-]=C=O.c1ccc(CN2[CH-]N(Cc3ccccc3)C(c3ccccc3)=C2c2ccccc2)cc1 | 104% (inactive) |
| CNCc1cccnc1 | 113% (inactive) |
| CC(=O)O[C@H](C[C@H](C(C)C)N(C)C(=O)[C@@H](NC(=O)[C@H]1CCCCN1C)C(C)(C)C)c1nc(C(=O)N[C@@H](Cc2ccccc2)C[C@H](C)C(=O)O)cs1 | 52.6% (inactive) |

| SMILES | growth |
| --- | --- |
| C[C@@H]1O[C@@H](O[C@H]2C[C@@H](O)[C@]3(CO)C4C(CC[C@]3(O)C2)[C@@]2(O)CC[C@H](C3=CC(=O)OC3)[C@@]2(C)C[C@H]4O)[C@H](O)[C@H](O)[C@H]1O (some centres not stated) | -65% (active) |
| Nc1ccc(Cl)cc1 | 92.3% (inactive) |
| Fc1cccc(NCOOC2(OOCNc3cccc(F)c3)CCCCC2)c1 | 90.8% (inactive) |
| COC(=O)[C@@H](NC(=O)c1cn(CCC2CCCCC2)c2ccccc12)C(C)(C)C | 77.8% (inactive) |
| CCOc1ccccc1C(=O)OCC(Cl)(Cl)Cl | 99.6% (inactive) |
| CCOP(=O)(Cc1ccc(C#N)cc1)OCC | 93.4% (inactive) |
| N#CCCNc1ccccc1 | 115% (inactive) |
| C[C@]12CC[C@H]3[C@@H](CC[C@]4(O)C[C@@H](O[C@@H]5O[C@H](CO)[C@@H](O[C@@H]6OC[C@@H](O)[C@H](O)[C@H]6O)[C@H](O)[C@H]5O)CC[C@]34C=O)[C@@]1(O)CC[C@@H]2C1=CC(=O)OC1 | -6.98% (active) |
| O=P(N1CC1)(N1CC1)N1CCc2ccccc21 | 110% (inactive) |
| COc1cc([C@@H]2c3cc4c(cc3[C@H](OC(C)=O)[C@H]3COC(=O)[C@H]23)OCO4)cc(OC)c1OC | 65.9% (inactive) |
| COC(=O)[C@@H](C)C[C@H](Cc1ccc(F)cc1)NC(=O)c1csc([C@@H](C[C@H](C(C)C)N(C)C(=O)[C@@H](NC(=O)[C@H]2CCCCN2C)C(C)C)OC(C)=O)n1 | 50.2% (inactive) |
| N#C[Se]CCN1C(=O)c2ccccc2C1=O | 15.3% (inactive) |
| O=[N+]([O-])c1c(Br)sc(Br)c1[N+](=O)[O-] | -78.3% (active) |
| CN1C(=O)C(=Cc2cn(CCCCCCn3c4ccccc4c(=O)c4ccccc43)c3ccccc23)C(=O)N(C)C1=O | 111% (inactive) |
| CCCCCCCC[n+]1ccc2ccccc2c1 | 62.9% (inactive) |
| COC(=O)C12CC(NC(=O)c3csc([C@@H](C[C@H](C(C)C)N(C)C(=O)[C@@H](NC(=O)[C@H]4CCCCN4C)C4CC4)OC(C)=O)n3)(C1)C2 | 39.2% (inactive) |
| Cn1cc(-c2csc(-c3cn(CCCCN4CCCCC4)c4ccccc34)n2)c2cccnc21 | 50.2% (inactive) |
| CC1(C)N=C(N)N=C(N)N1c1ccc(CCC(=O)Nc2ccc(S(=O)(=O)F)cc2)c(Cl)c1 | 42.4% (inactive) |
